# High-throughput results deposited in PubChem BioAssay by National Center for Advancing Translational Sciences (NCATS).
# PLK1 PBD block: PLK1 (human) polo-box domain binding inhibition; 360,000 compounds, 2.8% hits; Potency, µM, inactives show max response, negative = inhibition, actives largely listed as inhibitors; Plk1 PBD binding of FITC phosphopeptide, fluorescence polarization; P53350; note: series mostly up to about 57 µM; % is set by controls: 0 for no effect and ±100 for the full control effect; nearly all actives have a fitted effect of over 65% in size
# Target sequence (P53350 whole entry, looked up, the tested form may be a part): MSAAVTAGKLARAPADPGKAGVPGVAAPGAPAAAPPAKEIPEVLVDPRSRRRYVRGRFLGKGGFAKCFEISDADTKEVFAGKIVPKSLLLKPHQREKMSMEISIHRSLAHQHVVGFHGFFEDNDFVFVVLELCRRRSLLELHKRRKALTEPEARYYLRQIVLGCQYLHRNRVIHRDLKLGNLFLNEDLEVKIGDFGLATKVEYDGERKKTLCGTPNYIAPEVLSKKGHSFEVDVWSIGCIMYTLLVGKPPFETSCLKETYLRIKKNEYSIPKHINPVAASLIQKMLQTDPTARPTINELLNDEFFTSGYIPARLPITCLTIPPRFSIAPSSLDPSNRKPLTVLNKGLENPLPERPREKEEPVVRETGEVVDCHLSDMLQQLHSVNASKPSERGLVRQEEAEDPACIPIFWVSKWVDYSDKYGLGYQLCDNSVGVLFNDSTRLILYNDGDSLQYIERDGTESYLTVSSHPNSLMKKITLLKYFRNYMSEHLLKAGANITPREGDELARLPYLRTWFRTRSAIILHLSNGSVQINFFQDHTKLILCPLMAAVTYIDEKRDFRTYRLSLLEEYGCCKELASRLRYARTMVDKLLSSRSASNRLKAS
# Sfp inh: Sfp phosphopantetheinyl transferase inhibition; Q9F4F7; Biochemical Sfp PPTase activity, qHTS; Potency, µM, without a hit: largest response in the series, negative = inhibition, hits mostly inhibitors; 310,000 compounds, 3.5% hits; AID 1490;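 note: the enzyme is Sfp with the accession as filed and its product quenches rhodamine fluorescence; 0% = enzyme reaction without inhibitor and -100% = no enzyme wells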
#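 Buffer: 50 mM Hepes-Na pH 7.6, 10 mM MgCl2, 0.01% Nonidet P-40, 0.01% BSA. Enzyme 15 nM, pre-exposed to compound 15 min; substrates then added and fluorescence change tracked over 30 min.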
# JMJD2A Tudor inh: JMJD2A Tudor domain (human) inhibition. AlphaScreen JMJD2A-Tudor / H3K4me3 peptide binding. AID 504339. 390,000 compounds, 4.4% hits. Potency, µM (highest dose often 114 µM), for inactives: top-dose activity change, negative = inhibition, most hits filed as inhibitors. O75164; note: % is set by controls: 0 for no effect and ±100 for the full control effect; nearly all actives have a fitted effect of over 50% in size
# BAZ2B block: blocks human BAZ2B; AID 504333; 360,000 compounds, 4.4% hits; Potency, µM (series often up to 114 µM), inactives show top-dose activity change, negative = inhibition, most hits filed as inhibitors; AlphaScreen BAZ2B-H3K14Ac peptide displacement; Q9UIF8; note: % is set by controls: 0 for no effect and ±100 for the full control effect; nearly all actives have a fitted effect of over 60% in size
#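 AlphaScreen luminescence quantifies BAZ2B engagement of H3K14Ac peptide; the protein and biotinylated peptide are both at 50 nM final, buffer PBS pH 7.4 with 0.01% Tween-20, all steps at room temperature.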
# G9a block: blocks human histone lysine methyltransferase G9a; 350,000 compounds, 8.8% hits; Potency, µM (doses to about 102 µM), for inactives: at the highest dose activity, negative = inhibition, usual class: inhibitors; G9a H3K9 monomethylation, AlphaScreen, 2 h; Q96KQ7; note: % is set by controls: 0 for no effect and ±100 for the full control effect; nearly all actives have a fitted effect of over 75% in size
#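 Methyltransferase reactions run at room temperature for 2 h (20 nM enzyme, 500 nM biotin-H3K9 peptide, 20 uM SAM) after a 15 min compound preincubation; product detected by AlphaScreen beads and anti-H3K9me1 antibody.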
# HP1b chromo inh: inhibitors of HP1-beta chromodomain binding to methylated histone tails. P83916. AlphaScreen HP1-beta / biotin-H3K9me3 peptide binding. Potency, µM (highest dose often 114 µM), for inactives: top-dose activity change, negative = inhibition, actives largely listed as inhibitors. 390,000 compounds, 0.56% hits. AID 540317; note: nearly all actives have a fitted effect of over 70% in size
#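 HP1-beta protein (50 nM final) preincubated 30 min at room temperature with biotinylated H3(1-18)K9me3 peptide (50 nM) in PBS pH 7.4, 0.01% Tween-20, then compound added for 30 min. AlphaScreen streptavidin donor/nickel chelate acceptor beads (10 ug/mL final), 30 min dark, luminescence read.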
# * marks the source's active call; other numbers are inactive results; u = inconclusive; x = not tested or not shown; [ ] = remark or other dose. An excerpt weighted towards active compounds, which were near 12% of everything screened. Calls come from the whole dose curve; as a rule, active = well fitted curve in the direction sought with a large enough effect; inconclusive = small, poorly fitted or top-dose-only effect, or another doubt; inactive = no such curve, though single readings can be large; an effect the other way counts as inactive or inconclusive. Potency is the fitted concentration of half-maximal effect.
SMILES,PLK1 PBD block,Sfp inh,JMJD2A Tudor inh,BAZ2B block,G9a block,HP1b chromo inh
CCN(CC)CCN1CCN(c2cnc(C)cn2)CC1,1.3%,x,x,x,x,x
CCN(CC)S(=O)(=O)c1ccc(NC(=S)Nc2ccccc2)cc1,-29.7%,-5.2%,-5.4%,-11.1%,26.5%[0.501 µM],34.2%
CC(C)[C@H](NC(=O)CNC(=O)OC(C)(C)C)C(=O)N[C@H](C=O)C(C)C,x,27.4%,x,x,26.8%[59 µM],x
Cc1c(C)n(Cc2ccc(F)cc2)c2ccc(C(=O)NCc3ccco3)cc12,x,x,u,2.7%,3.5%[59 µM],50.6%
Nc1nc2ncc(=O)[nH]c2c(=O)[nH]1,x,-19.4%,x,x,x,x
COc1ccc(C(=O)N2CCC(C)(C(=O)O)C2)cc1OC (stereo not given),0.0%,x,x,x,x,x
COc1ccc(C)cc1S(=O)(=O)NCc1ccccn1,3.2%,x,x,x,x,x
CCCC12CN3CC(CCC)(CN(C1)C3c1ccccc1)C2=O (stereo not given),x,x,-9.1%,-22.8%,-16.1%[59 µM],3.8%
CN1C/C(=C/c2ccncc2)C(=O)/C(=C/c2ccncc2)C1,-8.9%,1.5%,0.0%,-34.9%,50.1µM*,35.7%
COc1ccc(CNC(=O)CN(c2ccccc2)S(=O)(=O)c2ccccc2[N+](=O)[O-])cc1,-1.3%,4.2%,-16.3%,-10.5%,x,31.7%
O=c1cc(CO)oc(C(Nc2ccccn2)c2ccsc2)c1O (stereo not given),x,22.4µM*,x,u,2µM*,x
Cc1ccc(NC(=O)CCC(=O)NNS(=O)(=O)c2ccccc2)cc1C,26.7µM*,2.4%,u,-1.6%,-0.8%[59 µM],u
COc1ccc(OC)c(NC(=O)c2ccc(-c3nc(CSc4ccccc4)c(C)o3)cc2)c1,x,x,-20.7%,u,u,33.2%
CC(C)OCCCNC(=O)CCSc1ccc(Cl)cc1,-8.5%,6.4%,-0.6%,-11.7%,u,6.4%
CN(C)S(=O)(=O)c1ccc(N2CCCC2)c(C(=O)Nc2ccc(F)cc2F)c1,0.8%,x,-11.0%,7.8%,11.2µM*,12.7%
CC#CCOCC/C=C1/c2ccccc2C(OC)C1C (stereo not given),x,11.5%,x,x,x,x
CCCN1CCOC(CC(=O)Nc2ccc([N+](=O)[O-])cc2)C1=O (stereo not given),-21.8%,2.7%,-6.0%[11.4 µM],1.7%,20µM*,-2.9%
COc1cc(/C=C2\SC(c3ccc(C)cc3)=NC2=O)ccc1O,-23.8%,22.4µM*,28.2µM*,22.4µM*,11.2µM*,u
COCCOCCn1c(/C=C/c2ccccc2)nc2ccccc21,18.9µM*,18.2%,u,-0.6%,8.4%,3.2%
COC(=O)C(C)Sc1nnc2cc(C)c3cc(C)cc(C)c3n12 (stereo not given),x,x,-17.9%,u,8.91µM*,29.7%
Oc1[nH]c2ccccc2c1C1=NCCCC1,1.8%,15.0%,u,50.1µM*,u,-24.3%
NC(=O)CSc1nnc(NC(=O)c2ccc(S(=O)(=O)N3CCCCC3)cc2)s1,-17.1%,x,-8.9%,6.2%,6.31µM*,50.5%
C=C1C(=O)O[C@@H]2[C@H]3O[C@]3(C)CC/C=C(\C)CC[C@@H]12,-1.2%,-24.5%,-4.3%,x,7.94µM*,55.3%
CCOc1ccccc1NC(=O)N1CCC(NC(=O)c2cccc(C)c2)CC1,-15.5%,-25.1%,-32.1%,12.9%,31.6µM*,3.7%
O=C1Cc2ccccc2C(=O)N1c1ccccc1,0.7%,9.3%,-7.0%,-1.5%,14.5%[59 µM],-0.2%
COCCOC(=O)C1=C(C)NC(SCC(=O)NC(C)(C)C)=C(C#N)C1c1ccco1 (stereo not given),-5.8%,3.6%,89.1µM*,-4.3%,-9.4%[59 µM],27.3%
CCCCCn1c(CN2CC(C)OC(C)C2)nc2c1c(=O)n(C)c(=O)n2C (stereo not given),-2.2%,24.6%,2.1%,6.7%,39.8µM*,35.2%
Cc1c(Cl)cccc1NS(=O)(=O)c1ccc(-c2ccc(=O)[nH]n2)o1,-17.1%,18.9%,-9.0%,-8.5%,4.0%[59 µM],24.3%
